# High-throughput results from PubChem.
# The entries come from a sample that favours hits as a whole.
# Pf apPOL inh: Pf-apPOL inhibitors, biochemical, fluorescence; inhibition, % at 10 µM; Recombinant Pf-apPOL, molecular beacon fluorescence, 1.5 h; actives 0.25% (n = 210,000)
# mHTT CaM bind: mutant huntingtin-calmodulin interaction inhibitors – biochemical, AlphaScreen, primary screen; P42858; AlphaScreen His-mHTT/GST-CaM binding, luminescence; inhibition, % at 15 µM; actives 3.6% (n = 190,000);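 note: 0% = both proteins with DMSO and 100% = one protein alone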
# Starred values were filed as active, the others as inactive; . = no result shown. Cut-off read from the data, not from the text of the source: active = inhibition above about 50%; inactive = the rest.
SMILES,Pf apPOL inh,mHTT CaM bind
Cc1cccc(C2CC(C(=O)N3CCSCC3)CN(Cc3ccccc3)C2)c1 (stereo unspecified),3,77*
COc1ccccc1NCC(O)Cn1ccc2ccccc21 (stereo unspecified),-3,46
O=C(Cc1ccc(F)cc1F)Nc1ccc(F)cc1,4,-4
N#CC1=C(N)Oc2n[nH]c(-c3ccccn3)c2C1c1ccc(F)cc1 (stereo unspecified),5,65*
Cc1cc(I)c(O)c(C=Nc2cc(C)ccc2O)c1,-6,45
COc1cc(/C=C2\C(=O)N(c3ccc(C(=O)O)cc3)N=C2C(F)(F)F)ccc1OCC(C)C,0,74*
CC(=O)NC(c1ccco1)c1cc(Cl)c2cccnc2c1O (stereo unspecified),-4,100*
Cc1ccc(/C=C(/C#N)C(N)=S)s1,.,10
O=C(COc1ccccc1F)Nc1nnc(C2CCCCC2)o1,-10,63*
O=C(O)CN1C(=O)C(=O)c2ccccc21,2,3
CC(=O)Oc1ccc2c(=O)c(Oc3ccccc3)coc2c1,-7,20
O=C1NC(=Nc2ccccc2Cl)S/C1=C/c1ccccc1F,-2,66*
COC(=O)c1cccc(C(=O)N2CCN(c3cc(C)ccc3C)CC2)n1,0,1
Cn1nc(COc2ccccc2)c2c1CCN(Cc1ccoc1)C2,2,67*
COc1ccc(CCNC(=O)C(=O)NC2CC2)cc1OC,-6,0
OC[C@@H]1[C@@H](c2ccc(Cl)cc2)C(c2cccc(Cl)c2)=NN1c1ccccc1,-5,74*
COCCN=C1Nc2ccccc2CNC12CCN(C(=O)c1ccc(OC)c(F)c1)C2 (stereo unspecified),-4,2
Cc1c(Cc2ccc(F)cc2)c(=O)oc2cc(OS(=O)(=O)c3cccc(Cl)c3)ccc12,-2,.
Nc1cccc2ccc(-c3cnc4ccccc4c3)nc12,-1,57*
COc1ccccc1C1=N/C(=C\C(C)=C\c2ccccc2)C(=O)O1,-5,-1
Cc1cc(C)cc(NC(=O)Cn2ccc3ccn(C)c3c2=O)c1,7,7
CCN(CC)C(=O)c1cc2c(n1C)CCN(Cc1cccc(C)c1)C2,-7,50
COc1ccc2oc(=O)c(-c3csc(-c4ccc([N+](=O)[O-])cc4)n3)cc2c1,-6,-5
CCn1cc2c3c(cccc31)CN(C(=O)NCc1cccc(OC)c1)CC2,5,6
CN(C)c1ccc(C(=O)Nc2ccc(O)c3c(=O)cc(-c4ccccc4Cl)oc23)cc1,2,54*
SMILES,Pf apPOL inh,mHTT CaM bind
Cn1cc2c3c(cccc31)CN(C(=O)Cc1ccccc1Cl)CC2,-3,50*
O=[N+]([O-])c1cc(S(=O)(=O)N2CCc3ccccc32)ccc1N1CCc2ccccc21,28,74*
O=Cc1cn[nH]c1-c1ccccc1,-4,-6
CCOC(=O)N1CCN(S(=O)(=O)c2ccc(C(=O)Nc3cc(C)no3)cc2)CC1,-1,1
O=C1Nc2ccc(Cl)cc2/C1=c1\sc2n(c1=O)CN(c1cccc(Br)c1)CN=2,-6,52*
CN1CCC(N2CCN(C(=O)c3cc4cn(C5CCCC5)cc4s3)CC2)CC1,-3,30
OC(C#Cc1ccccc1)c1ccco1 (stereo unspecified),70*,100*
OC(CN1CCN(c2ccccc2)CC1)Cn1c2ccccc2c2ccccc21 (stereo unspecified),-5,12
Clc1ccc(-c2cn3c(n2)CCC3)cc1Cl,-3,38
Cc1cccc(N(C)C(=O)CN2C(=O)NC3(CCC(C(C)(C)C)CC3)C2=O)c1 (stereo unspecified),-5,1
CN(C)C(=O)c1c(NC(=O)c2ccccc2Cl)sc2c1CCCCC2,-1,10
Cc1cc(Cl)ccc1NC(=O)C1CCN(c2ncnc3c2nc2n3CCCCC2)CC1,-4,11
COc1cccc(NC(=O)COc2c(C)cc(Cl)cc2Cl)c1,-9,-2
O=C1CCS(=O)(=O)N1c1ccc(S(=O)(=O)NCc2ccccn2)cc1,-8,-10
CCc1ccc(-n2c(CN3CCN(C(=O)NC(C)(C)C)CC3)nc3cccnc32)cc1,-5,19
O=C(NC(NCCc1ccccc1)C(Cl)(Cl)Cl)c1ccco1 (stereo unspecified),-1,-10
O=C1OCCN1C(=O)[C@H]1[C@H](c2ccccc2)C(c2ccc(F)cc2)=NN1c1ccc(Br)cc1,-1,31
O=C(CN1N=C(c2ccc(Cl)cc2)CCC1=O)NCC1CCCO1 (stereo unspecified),-12,5
